The source of these data is PubChem BioAssay (Tox21).

Assay [1] is described as follows: Nuclear factor erythroid 2-related factor 2/antioxidant responsive element (Nrf2/ARE) small molecule agonists: qHTS cell viability counter screen in human keratinocytes (AID 1919968; active means well fitted curve in the direction sought with a large enough effect in the repeat runs; an effect the other way counts as inactive or inconclusive; further: nearly all actives have a fitted effect of over 55% in size; further: potency means the concentration at half of the fitted maximal effect). Put shortly:
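Measured as CellTiter-Fluor fluorescence, this readout tracks cytotoxicity in the same wells as the ARE-luciferase screen. HaCaT reporter cells (1,500/well) received compounds after a 5 h pre-incubation and were exposed for 23 h.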

Assay [2] is described as follows: Nuclear factor erythroid 2-related factor 2/antioxidant responsive element (Nrf2/ARE) small molecule agonists: luciferase reporter gene qHTS assay in human keratinocytes (AID 1919969; further: nearly all actives have a fitted effect of over 35% in size; further: potency means the concentration at half of the fitted maximal effect). (Reporter assays use an easily measured gene product as a stand-in for the process of interest.)
In assay [3] the target is Gonadotropin-releasing hormone receptor (Homo sapiens) (UniProt P30968). Put plainly: Human gonadotropin-releasing hormone receptor (GnRHR) small molecule agonists, calcium flux assay in GnRHR-HEK293 cells (AID 1920063). Further: nearly all actives have a fitted effect of over 35% in size. Further: potency means the concentration at half of the fitted maximal effect. Summed up:
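Fluorescence kinetics (480 nm excitation, 540 nm emission; 3 min, 1 s steps) report calcium mobilisation in human GnRHR-HEK293 cells in agonist mode. Dye incubation: 1 h, 37 C.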
A general note: A change in cytosolic calcium serves as a functional read-out for many receptors and channels.

Assay [4] has as its target KiSS-1 receptor (Homo sapiens) (UniProt Q969F8). Put plainly: Human kisspeptin (KISS1R) small molecule agonists, calcium flux assay in KISS1R-HEK293 cells (AID 1920064; active means well fitted curve in the direction sought with a large enough effect in the repeat runs; an effect the other way counts as inactive or inconclusive; further: potency means the concentration at half of the fitted maximal effect). Summed up:
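Measures KISS1R agonism through calcium-sensitive dye fluorescence in stably transfected HEK293 cells, read for 3 min after pin-tool compound delivery; 15-point titrations in triplicate.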

Assay [5] is described as follows: p53 small molecule agonists, cell-based qHTS assay with human liver microsomes (AID 1963577). Put shortly:
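Fluorescence of the beta-lactamase reporter in p53RE-bla cells, detected with LiveBLAzer substrate (2 h, room temperature, dark), served as the read-out after 16 h compound exposure at 37 C with human liver microsomes and NADPH, each 0.5 mg/mL final.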
A general note: qHTS replaces the single test concentration by a dilution series.

Assay [6] in a line: p53 small molecule agonists, cell-based qHTS assay with rat liver microsomes (AID 1963578). Put shortly:
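Cells carrying a p53 response element–beta-lactamase reporter were plated and rested 5 h, then dosed with compound in DMSO plus rat liver microsomes and NADPH, each at 0.5 mg/mL final. After 16 h at 37 C, LiveBLAzer substrate was added for 2 h.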

Assay [7] in a line: p53 small molecule agonists, cell-based qHTS assay with human liver microsomes: qHTS cell viability counter screen (AID 1963579). Further: nearly all actives have a fitted effect of over 45% in size. Further: potency means the concentration at half of the fitted maximal effect. Summed up: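 Cytotoxicity counter screen: p53RE-bla, 4,000 cells/well; 5 h settle, 37 C/5% CO2; cpd + HLM 0.5 mg/mL + NADPH 0.5 mg/mL (final); 16 h, 37 C; CellTiter-Glo, 30 min RT, luminescence.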
Assay [8] can be described thus: p53 small molecule agonists, cell-based qHTS assay with rat liver microsomes: qHTS cell viability counter screen (AID 1963580). Further: nearly all actives have a fitted effect of over 45% in size. Further: potency means the concentration at half of the fitted maximal effect. Summed up:
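HCT-116 p53RE-bla, 4,000 cells/well, 5 h pre-incubation; cpd + rat liver microsomes 0.5 mg/mL + NADPH 0.5 mg/mL (final); 16 h, 37 C; CellTiter-Glo, 30 min RT; luminescence.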

Assay [9] can be described thus: p53 small molecule agonists, cell-based qHTS assay: qHTS cell viability counter screen (AID 1963581). Further: nearly all actives have a fitted effect of over 45% in size. Further: potency means the concentration at half of the fitted maximal effect. Put shortly: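 In the same plates used for the p53 bla reporter, HCT-116 cells given compounds for 16 h at 37 C received CellTiter-Glo; luminescence was recorded 30 min later at room temperature.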
For assay [10], the target named is Muscarinic acetylcholine receptor M1 (Homo sapiens) (UniProt P11229). In words: Cholinergic receptor muscarinic 1 (CHRM1) small molecule antagonists, cell-based qHTS assay (AID 1963588). Further: nearly all actives have a fitted effect of over 40% in size. Put shortly:
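CHRM1-CHO calcium-flux assay, antagonist mode. Cells were seeded 18 h, dye-loaded 1 h at 37 C and given compound for 5 min at RT, then acetylcholine was added at 50nM. FDSS fluorescence was read 3 min; 15 concentrations, three runs.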

Assay [11] in a line: cAMP Responsive Elements (CRE) small molecule antagonists, cell-based qHTS assay (AID 1963591; active means well fitted inhibition curve with a large enough effect in the signal ratio in the repeat runs, not every such curve was filed as active; the % refers to the signal ratio). Summed up:
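Inhibition of NKH477-driven (0.25 uM final) CRE-beta-lactamase signal in HEK293T cells, 3 h compound exposure at 37 °C, detected by FRET substrate fluorescence.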

Assay [12] concerns the target D(2) dopamine receptor (Homo sapiens) (UniProt P14416). In words: Dopamine D2 receptor (DRD2) small molecule agonists, cell-based qHTS assay (AID 1963594). Further: nearly all actives have a fitted effect of over 35% in size. Summed up: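 cAMP accumulation in DRD2-HEK293 cells measured by HTRF after 1 h detection; compounds added 10 min before NKH477 (200nM […]) forskolin-analogue stimulation, 30 min at room temperature, with Ro20-1724 present at 0.1 mM final.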

For assay [13], the target named is 5-hydroxytryptamine receptor 2A (Homo sapiens) (UniProt P28223). Put plainly: 5-hydroxytryptamine receptor 2A (HTR2A) small molecule antagonists, cell-based qHTS assay (AID 1963586). Further: nearly all actives have a fitted effect of over 45% in size. Further: potency means the concentration at half of the fitted maximal effect. Summed up: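 Antagonist-mode intracellular calcium assay: DOI (4 nM) added after 5 min compound pre-incubation at room temperature to dye-loaded HTR2A-CHO cells. Fluorescence followed for 3 min, sampled every second.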
5-hydroxytryptamine receptor 2A (Homo sapiens), sequence (P28223 whole entry, looked up): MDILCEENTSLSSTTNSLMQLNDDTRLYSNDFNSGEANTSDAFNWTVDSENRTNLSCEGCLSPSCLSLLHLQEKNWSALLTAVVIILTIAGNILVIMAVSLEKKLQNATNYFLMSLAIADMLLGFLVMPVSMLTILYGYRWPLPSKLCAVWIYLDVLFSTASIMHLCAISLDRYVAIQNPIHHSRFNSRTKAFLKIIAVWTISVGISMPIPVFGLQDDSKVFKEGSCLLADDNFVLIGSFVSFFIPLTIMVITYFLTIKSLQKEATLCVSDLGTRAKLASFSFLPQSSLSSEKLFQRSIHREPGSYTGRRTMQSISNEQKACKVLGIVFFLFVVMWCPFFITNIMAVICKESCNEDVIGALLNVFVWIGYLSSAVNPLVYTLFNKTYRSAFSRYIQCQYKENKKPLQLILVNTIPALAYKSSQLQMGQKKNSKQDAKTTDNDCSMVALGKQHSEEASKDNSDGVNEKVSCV

Assay [14] shares this target. In words: 5-hydroxytryptamine receptor 2A (HTR2A) small molecule agonists, cell-based qHTS assay (AID 1963587). Further: nearly all actives have a fitted effect of over 30% in size. Further: potency means the concentration at half of the fitted maximal effect. Put shortly:
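Kinetic calcium-flux fluorescence (2 min, 1 sec intervals) after compound addition in agonist mode. HTR2A-CHO cells were cultured 18 h, then dye-loaded 1 h at 37 C.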

The target in assay [15] is Muscarinic acetylcholine receptor M1 (Homo sapiens) (UniProt P11229). In words: Cholinergic receptor muscarinic 1 (CHRM1) small molecule agonists, cell-based qHTS assay (AID 1963589). Further: nearly all actives have a fitted effect of over 35% in size. Further: potency means the concentration at half of the fitted maximal effect. Summed up:
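Each compound was tested at 15 concentrations across three independent runs on dye-loaded CHO cells stably expressing human CHRM1, reading intracellular calcium fluorescence kinetically at 1 sec intervals.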

The nature of assay [16]: cAMP Responsive Elements (CRE) small molecule agonists, cell-based qHTS assay (AID 1963590). Put shortly: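 Cell line: CRE-bla HEK 293T; medium DMEM/10% dialyzed FBS/0.1 mM NEAA/1 mM pyruvate/25 mM HEPES; 3 h compound exposure; beta-lactamase FRET readout after 2 h substrate loading at RT.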
The target of assay [17] is Beta-2 adrenergic receptor (Homo sapiens) (UniProt P07550). Put plainly: Adrenergic beta2 receptor (ADRB2) small molecule antagonists, cell-based qHTS assay (AID 1963592). Further: nearly all actives have a fitted effect of over 50% in size. Further: potency means the concentration at half of the fitted maximal effect. Summed up:
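Cells (CHO, stable ADRB2 overexpression) incubated 18-20hr at 37C; compounds added from DMSO; agonist mix (1nM isoproterenol, 100uM IBMX, 25uM Ro-20-1724) added; 0.5hr RT; d2-cAMP and anti-cAMP-cryptate added; 1hr RT; 665/615 nm read.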

Assay [18] has as its target D(2) dopamine receptor (Homo sapiens) (UniProt P14416). Put plainly: Dopamine D2 receptor (DRD2) small molecule antagonists, cell-based qHTS assay (AID 1963595; active means well fitted inhibition curve with a large enough effect in the signal ratio in the repeat runs, with a control signal flat; the % refers to the signal ratio; further: potency means the concentration at half of the fitted maximal effect). Summed up:
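Readout: HTRF cAMP, cAMP-d2 competing with cellular cAMP for anti-cAMP cryptate, read after 1 h. Cells: DRD2-HEK293. Conditions: 0.1 mM Ro20-1724, 12 nM quinpirole, 200 nM NKH477, 30 min RT.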

Assay [19] is described as follows: G protein-coupled receptor (GPCR) small molecule agonists, calcium flux assay: HEK293 wild type cell line counter screen (AID 1920065). Put shortly:
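Readout: fluorescence at 480 nm excitation/540 nm emission, sampled at 1 s intervals for 3 min. Cells had been cultured 18 h, then dye-loaded 1 h at 37 C before compound or ATP addition.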

Assay [20] is described as follows: p53 small molecule agonists, cell-based qHTS assay (AID 1963582; active means well fitted activation curve with a large enough effect in the signal ratio in the repeat runs, not every such curve was filed as active; the % refers to the signal ratio). Put shortly: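 Compounds are pin-transferred in DMSO onto p53RE-bla cells and incubated 16 h at 37 C. The B/G FRET beta-lactamase substrate is then applied for 2 h at RT and fluorescence recorded.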

Results filed as inconclusive are left out. The source made the active and inactive calls. Unless noted, the call rests on the fitted dose curve.

Muscarinic acetylcholine receptor M1 (Homo sapiens), sequence (P11229 whole entry, looked up): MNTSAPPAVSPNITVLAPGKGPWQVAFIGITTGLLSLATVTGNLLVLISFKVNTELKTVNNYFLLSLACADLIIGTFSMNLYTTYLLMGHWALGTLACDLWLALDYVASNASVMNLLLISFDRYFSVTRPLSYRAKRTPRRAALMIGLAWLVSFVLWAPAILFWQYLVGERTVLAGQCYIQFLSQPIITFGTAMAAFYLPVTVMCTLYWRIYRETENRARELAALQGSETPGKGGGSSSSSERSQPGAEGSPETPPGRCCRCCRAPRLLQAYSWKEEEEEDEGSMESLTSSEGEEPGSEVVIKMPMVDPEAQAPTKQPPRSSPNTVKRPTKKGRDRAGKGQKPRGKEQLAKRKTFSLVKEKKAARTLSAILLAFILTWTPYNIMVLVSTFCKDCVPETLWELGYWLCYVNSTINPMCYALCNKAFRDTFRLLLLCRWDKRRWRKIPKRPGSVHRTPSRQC
Gonadotropin-releasing hormone receptor (Homo sapiens), sequence (P30968 whole entry, looked up): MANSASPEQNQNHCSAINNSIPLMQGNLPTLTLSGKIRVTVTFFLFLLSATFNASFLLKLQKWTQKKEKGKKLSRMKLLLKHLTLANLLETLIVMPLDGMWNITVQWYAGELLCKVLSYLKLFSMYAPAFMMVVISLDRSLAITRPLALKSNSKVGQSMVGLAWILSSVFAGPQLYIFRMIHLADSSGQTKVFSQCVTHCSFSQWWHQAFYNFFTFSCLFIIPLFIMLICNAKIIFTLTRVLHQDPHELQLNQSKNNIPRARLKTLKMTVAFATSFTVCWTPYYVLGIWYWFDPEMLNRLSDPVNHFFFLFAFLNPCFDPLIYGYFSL
D(2) dopamine receptor (Homo sapiens), sequence (P14416 whole entry, looked up): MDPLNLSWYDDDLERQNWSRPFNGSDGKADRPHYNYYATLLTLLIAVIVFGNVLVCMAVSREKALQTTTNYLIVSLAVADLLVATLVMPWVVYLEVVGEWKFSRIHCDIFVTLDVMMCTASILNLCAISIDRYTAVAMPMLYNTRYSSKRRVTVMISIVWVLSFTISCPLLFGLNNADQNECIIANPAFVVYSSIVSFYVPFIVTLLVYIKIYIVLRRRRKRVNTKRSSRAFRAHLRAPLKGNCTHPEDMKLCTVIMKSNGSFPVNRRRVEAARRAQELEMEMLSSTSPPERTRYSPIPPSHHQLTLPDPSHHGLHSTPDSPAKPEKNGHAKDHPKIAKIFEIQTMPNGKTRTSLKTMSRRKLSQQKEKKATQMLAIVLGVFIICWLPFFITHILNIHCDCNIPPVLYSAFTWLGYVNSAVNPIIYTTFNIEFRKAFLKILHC
Beta-2 adrenergic receptor (Homo sapiens), sequence (P07550 whole entry, looked up): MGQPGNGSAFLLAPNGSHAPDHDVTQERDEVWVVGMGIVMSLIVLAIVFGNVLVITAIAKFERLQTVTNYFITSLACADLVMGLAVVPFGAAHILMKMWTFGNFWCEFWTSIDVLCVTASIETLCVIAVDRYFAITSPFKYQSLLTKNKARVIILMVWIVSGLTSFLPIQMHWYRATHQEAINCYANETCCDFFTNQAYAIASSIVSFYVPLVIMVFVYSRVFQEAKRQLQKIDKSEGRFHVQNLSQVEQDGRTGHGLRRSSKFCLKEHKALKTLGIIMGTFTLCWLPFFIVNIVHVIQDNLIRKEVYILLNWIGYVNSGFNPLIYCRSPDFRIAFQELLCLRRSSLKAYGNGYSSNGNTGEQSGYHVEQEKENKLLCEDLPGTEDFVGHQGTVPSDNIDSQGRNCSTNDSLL
KiSS-1 receptor (Homo sapiens), sequence (Q969F8 whole entry, looked up): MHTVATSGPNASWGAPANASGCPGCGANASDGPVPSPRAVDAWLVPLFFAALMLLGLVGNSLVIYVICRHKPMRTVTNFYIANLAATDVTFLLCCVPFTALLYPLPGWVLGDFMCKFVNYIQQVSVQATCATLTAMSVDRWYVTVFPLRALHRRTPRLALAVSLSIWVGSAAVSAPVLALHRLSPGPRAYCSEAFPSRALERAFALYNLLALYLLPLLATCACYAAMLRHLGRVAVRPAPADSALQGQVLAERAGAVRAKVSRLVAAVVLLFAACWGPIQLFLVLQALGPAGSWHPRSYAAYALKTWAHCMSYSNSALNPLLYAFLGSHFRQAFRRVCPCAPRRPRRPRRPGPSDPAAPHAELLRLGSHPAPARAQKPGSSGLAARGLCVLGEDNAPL

Consider `Clc1ccc(C2(Cn3cncn3)CC(Br)CO2)c(Cl)c1` (stereo unspecified), for which the Potency result in [1], in assay [2], in assay [3], in assay [4], in assay [5] and in assay [6] was “inactive” each time. Further, the Potency result in assay [7], in assay [8], in [9], in assay [10], in assay [11] and in assay [12] was “inactive” in each case.
With `CCc1ccc(C2CCNCC2)cc1`, the Potency result in [1], in [2], in assay [3], in assay [4], in [5] and in assay [6] was “inactive” each time. The Potency entry in assay [7], in assay [8], in assay [10], in [15], in assay [16] and in assay [11] was “inactive” each time. Further, the Potency entry in assay [17], in [12] and in assay [18] was “inactive” in each case. The Potency is 18.3 µM (active) in assay [13] and 8.49 µM (active) in assay [14].
Turning to `O=C(NC(=O)c1c(F)cccc1F)Nc1ccc(Oc2ccc(C(F)(F)F)cc2Cl)cc1F`, the Potency result in assay [1], in assay [2], in assay [3], in [4], in assay [5] and in [6] was “inactive” throughout. For the same compound, the Potency entry in assay [7], in assay [8], in assay [9], in assay [14], in assay [10] and in assay [15] was “inactive” each time. In addition, the Potency result in [17] and in assay [12] was “inactive” in each case.
As for `C=CC(=O)[O][Sn]([CH2]CCC)([CH2]CCC)[CH2]CCC`, the Potency was 0.969 µM (active) in [1]; 1.37 µM (active) in [2]; 5.49 µM (active) in assay [3]; 19.5 µM (active) in assay [4]; 5.13 µM (active) in assay [7]; 8.14 µM (active) in assay [8]. For the same compound, the Potency was 1.62 µM (active) in [9]; 3.75 µM (active) in assay [13]; 12.3 µM (active) in [14]; 11 µM (active) in assay [15]; 0.969 µM (active) in assay [17]; 2.43 µM (active) in [18]. Also, the Potency entry in assay [5], in [6] and in assay [12] was “inactive” each time.
`CC(C)CC#N`: the Potency entry in [1], in [2], in assay [3], in assay [4], in assay [19] and in [9] was “inactive” in each case. Further, the Potency result in [13], in assay [14], in assay [10], in assay [15], in assay [16] and in assay [11] was “inactive” throughout. The Potency entry in assay [17], in assay [12] and in assay [18] was “inactive” throughout.
Consider `CCOC(=O)C1(c2ccccc2)CCN(CCc2ccc(N)cc2)CC1`, for which the Potency entry in [1], in [2], in assay [3], in assay [4], in assay [5] and in [6] was “inactive” in each case. The Potency result in assay [9], in assay [20], in assay [14], in assay [15], in assay [16] and in assay [11] was “inactive” in each case. In addition, the Potency entry in assay [17] and in assay [18] was “inactive” in each case.
On to `CC1(C)[C@H](C=C(Cl)Cl)[C@@H]1C(=O)O[C@@H](C#N)c1cccc(Oc2ccccc2)c1`, for which the Potency result in [1], in assay [2], in assay [3], in assay [4], in assay [5] and in assay [7] was “inactive” each time. The Potency result in [8], in [9], in assay [20], in [13], in assay [14] and in assay [15] was “inactive” each time. Also, the Potency result in [16], in [11], in assay [17], in [12] and in assay [18] was “inactive” throughout.
Consider `N#Cc1cc(I)c(O)c(I)c1`, for which the Potency result in [1], in assay [2], in assay [3], in assay [4], in assay [5] and in [6] was “inactive” throughout. Also, the Potency entry in assay [13], in assay [14], in assay [10], in [15], in assay [12] and in assay [18] was “inactive” throughout. Moreover, the Potency in [8] is 45.8 µM (active).
For the compound `CNC(=O)Oc1cc(C)c(SC)c(C)c1`, the Potency entry in assay [1], in [2], in [3], in [4], in [7] and in assay [8] was “inactive” in each case. Moreover, the Potency result in assay [9], in [20], in assay [14], in assay [10], in assay [16] and in assay [11] was “inactive” in each case. The Potency result in assay [12] and in assay [18] was “inactive” throughout.
